Holding throughout (assay): DAPPL (digital affinity profiling via proximity ligation, sequencing); 10 mM Tris-HCl pH 7.5, 50 mM NaCl, 1 mM DTT, 4% glycerol, room temperature, 30 min; GST-TFs on glutathione beads, 16-mer random dsDNA library, 0.1% formaldehyde crosslink after washing; high values mean tight binding
In one experiment the target is T1, FEV (Homo sapiens, UniProt Q99581 1-238).
T1 sequence: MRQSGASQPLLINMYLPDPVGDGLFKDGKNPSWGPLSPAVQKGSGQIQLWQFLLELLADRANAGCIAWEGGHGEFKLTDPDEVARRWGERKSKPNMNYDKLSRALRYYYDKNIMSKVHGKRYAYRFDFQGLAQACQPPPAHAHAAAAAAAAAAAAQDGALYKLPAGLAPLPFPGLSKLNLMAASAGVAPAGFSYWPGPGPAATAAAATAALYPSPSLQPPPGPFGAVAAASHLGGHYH
The following applies: protein: recombinant; tags: N-terminal GST; dsDNA, one strand shown. In short, it runs like this:
(§1)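 Binding signal is each hexamer's read frequency for a factor divided by its frequency in the tag-only sample. The factors were GST-fused human transcription factors from yeast, captured on glutathione beads, DNA-barcoded and pooled with that sample. Pools were incubated with 200 nmole of a random double-stranded 16-mer DNA library in Tris/NaCl/DTT/glycerol buffer at room temperature for 30 min, then washed, crosslinked with 0.1% formaldehyde, proximity-ligated with BsaI/T4 ligase (1 h, 37 °C), PCR-amplified and sequenced on an Illumina NextSeq500.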

For another experiment, the target named is ETV5 (Homo sapiens, UniProt P41161 1-510). To be noted: protein: recombinant; tags: N-terminal GST; dsDNA, one strand shown. In short, it runs like this: as §1
ETV5, sequence (P41161 whole entry): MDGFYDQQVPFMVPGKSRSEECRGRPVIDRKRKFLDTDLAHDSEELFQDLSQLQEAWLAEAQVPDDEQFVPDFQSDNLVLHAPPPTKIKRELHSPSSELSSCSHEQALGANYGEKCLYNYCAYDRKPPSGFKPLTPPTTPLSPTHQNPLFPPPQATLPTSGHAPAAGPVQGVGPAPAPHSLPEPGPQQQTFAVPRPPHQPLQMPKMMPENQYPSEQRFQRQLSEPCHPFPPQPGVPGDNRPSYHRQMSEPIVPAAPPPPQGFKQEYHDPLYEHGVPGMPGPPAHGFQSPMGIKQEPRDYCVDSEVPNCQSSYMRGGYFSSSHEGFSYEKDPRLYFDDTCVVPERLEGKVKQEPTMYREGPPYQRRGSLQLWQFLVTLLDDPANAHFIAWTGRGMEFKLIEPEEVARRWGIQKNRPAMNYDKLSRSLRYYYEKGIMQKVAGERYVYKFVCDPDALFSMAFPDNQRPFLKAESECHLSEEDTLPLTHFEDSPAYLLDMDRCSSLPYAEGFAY
The target of a further experiment is HSF1 (Homo sapiens, UniProt Q00613 1-529). The following applies: protein: recombinant; tags: N-terminal GST; chain copies: 3; dsDNA, one strand shown. In short, it runs like this: as §1
HSF1, sequence (Q00613 whole entry): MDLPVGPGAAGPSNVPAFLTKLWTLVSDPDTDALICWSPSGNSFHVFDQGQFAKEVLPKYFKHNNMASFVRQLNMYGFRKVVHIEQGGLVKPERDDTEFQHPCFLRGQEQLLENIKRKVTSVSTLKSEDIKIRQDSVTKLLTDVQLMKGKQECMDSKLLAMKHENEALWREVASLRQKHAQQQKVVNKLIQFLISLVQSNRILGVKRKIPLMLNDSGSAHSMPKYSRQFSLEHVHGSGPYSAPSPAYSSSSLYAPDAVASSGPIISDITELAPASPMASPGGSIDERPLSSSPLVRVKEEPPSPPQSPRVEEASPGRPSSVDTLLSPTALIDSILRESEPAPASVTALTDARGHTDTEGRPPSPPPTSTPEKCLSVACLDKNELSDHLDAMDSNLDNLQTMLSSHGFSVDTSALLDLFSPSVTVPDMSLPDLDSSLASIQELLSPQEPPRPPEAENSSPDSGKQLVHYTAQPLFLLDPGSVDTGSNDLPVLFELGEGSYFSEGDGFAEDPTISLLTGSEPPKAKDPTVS
Another experiment deals with T2, SPIC (Homo sapiens, UniProt Q8N5J4 1-248).
T2 sequence: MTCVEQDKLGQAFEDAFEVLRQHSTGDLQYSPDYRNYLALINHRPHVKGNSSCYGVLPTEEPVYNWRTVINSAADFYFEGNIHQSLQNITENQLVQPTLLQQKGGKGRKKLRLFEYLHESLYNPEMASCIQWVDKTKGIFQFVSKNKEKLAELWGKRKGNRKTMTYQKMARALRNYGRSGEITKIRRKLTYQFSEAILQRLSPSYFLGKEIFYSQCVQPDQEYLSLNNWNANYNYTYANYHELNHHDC
To be noted: protein: recombinant; tags: N-terminal GST; dsDNA, one strand shown. In short, it runs like this: as §1

A further experiment has as its target ELF4 (Homo sapiens, UniProt Q99607 1-663). The following applies: protein: recombinant; tags: N-terminal GST; dsDNA, one strand shown. In short, it runs like this:
as §1

A further experiment has as its target T3, ELK4 (Homo sapiens, UniProt P28324-2 1-405).
T3 sequence: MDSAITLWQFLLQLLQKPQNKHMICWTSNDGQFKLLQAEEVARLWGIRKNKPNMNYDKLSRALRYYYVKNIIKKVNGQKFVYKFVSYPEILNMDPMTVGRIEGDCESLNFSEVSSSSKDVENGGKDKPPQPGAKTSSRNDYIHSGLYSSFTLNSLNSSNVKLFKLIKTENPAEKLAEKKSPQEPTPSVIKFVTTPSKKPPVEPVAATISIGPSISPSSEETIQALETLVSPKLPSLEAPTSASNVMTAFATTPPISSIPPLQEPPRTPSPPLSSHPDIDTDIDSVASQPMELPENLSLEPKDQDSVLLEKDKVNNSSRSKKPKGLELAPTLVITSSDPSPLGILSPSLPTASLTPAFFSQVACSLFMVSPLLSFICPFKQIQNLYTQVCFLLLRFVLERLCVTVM
To be noted: protein: recombinant; tags: N-terminal GST; dsDNA, one strand shown. In short, it runs like this:
as §1

For the next experiment, the target named is T4, ETV2 (Homo sapiens, UniProt O00321 1-342).
T4 sequence: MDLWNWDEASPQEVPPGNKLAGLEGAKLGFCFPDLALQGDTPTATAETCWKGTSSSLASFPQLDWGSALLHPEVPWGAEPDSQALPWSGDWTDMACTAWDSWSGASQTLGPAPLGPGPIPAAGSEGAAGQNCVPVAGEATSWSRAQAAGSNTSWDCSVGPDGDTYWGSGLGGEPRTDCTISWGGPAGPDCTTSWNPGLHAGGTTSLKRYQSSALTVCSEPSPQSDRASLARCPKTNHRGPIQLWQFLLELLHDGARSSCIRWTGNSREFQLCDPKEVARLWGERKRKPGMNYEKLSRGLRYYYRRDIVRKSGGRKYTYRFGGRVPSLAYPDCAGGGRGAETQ
The following applies: protein: recombinant; tags: N-terminal GST; dsDNA, one strand shown. In short, it runs like this:
as §1

For a further experiment, the target named is T5, ELF3 (Homo sapiens, UniProt P78545 1-371).
T5 sequence: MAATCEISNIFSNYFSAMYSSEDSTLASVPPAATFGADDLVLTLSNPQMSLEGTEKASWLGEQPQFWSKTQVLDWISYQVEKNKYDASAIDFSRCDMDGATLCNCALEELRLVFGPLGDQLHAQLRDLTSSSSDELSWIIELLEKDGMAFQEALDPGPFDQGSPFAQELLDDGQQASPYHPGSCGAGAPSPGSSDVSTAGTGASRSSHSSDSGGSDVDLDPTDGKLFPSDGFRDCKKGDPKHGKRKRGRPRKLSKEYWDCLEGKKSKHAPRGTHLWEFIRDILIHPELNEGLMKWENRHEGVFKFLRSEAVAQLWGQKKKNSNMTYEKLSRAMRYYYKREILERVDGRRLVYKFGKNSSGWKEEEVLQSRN
The following applies: protein: recombinant; tags: N-terminal GST; dsDNA, one strand shown. In short, it runs like this:
as §1

Another experiment deals with CRX (Homo sapiens, UniProt O43186 1-299). To be noted: protein: recombinant; tags: N-terminal GST; dsDNA, one strand shown. In short, it runs like this:
as §1

Another experiment addresses ETV1 (Homo sapiens, UniProt P50549 1-477). The following applies: protein: recombinant; tags: N-terminal GST; dsDNA, one strand shown. In a few lines:
as §1

A further experiment has as its target T6, ERF (Homo sapiens, UniProt P50548 1-548).
T6 sequence: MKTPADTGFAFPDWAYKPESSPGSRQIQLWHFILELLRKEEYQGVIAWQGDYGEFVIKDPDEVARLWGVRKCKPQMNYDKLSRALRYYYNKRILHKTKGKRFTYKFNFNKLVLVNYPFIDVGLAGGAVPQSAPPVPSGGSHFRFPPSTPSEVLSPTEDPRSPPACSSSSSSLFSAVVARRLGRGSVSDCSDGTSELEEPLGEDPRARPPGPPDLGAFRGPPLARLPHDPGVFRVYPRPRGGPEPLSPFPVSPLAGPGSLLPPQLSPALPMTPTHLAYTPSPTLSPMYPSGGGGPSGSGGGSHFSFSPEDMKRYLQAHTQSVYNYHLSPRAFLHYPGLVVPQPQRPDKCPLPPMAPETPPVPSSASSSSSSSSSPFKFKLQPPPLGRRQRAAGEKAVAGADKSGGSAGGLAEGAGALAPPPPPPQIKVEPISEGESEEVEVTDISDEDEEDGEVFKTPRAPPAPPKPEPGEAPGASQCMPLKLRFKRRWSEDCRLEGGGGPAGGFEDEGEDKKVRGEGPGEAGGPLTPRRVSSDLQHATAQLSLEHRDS
To be noted: protein: recombinant; tags: N-terminal GST; dsDNA, one strand shown. In a few lines: as §1

In another experiment the target is T7, ETV3L (Homo sapiens, UniProt Q6ZN32 1-361).
T7 sequence: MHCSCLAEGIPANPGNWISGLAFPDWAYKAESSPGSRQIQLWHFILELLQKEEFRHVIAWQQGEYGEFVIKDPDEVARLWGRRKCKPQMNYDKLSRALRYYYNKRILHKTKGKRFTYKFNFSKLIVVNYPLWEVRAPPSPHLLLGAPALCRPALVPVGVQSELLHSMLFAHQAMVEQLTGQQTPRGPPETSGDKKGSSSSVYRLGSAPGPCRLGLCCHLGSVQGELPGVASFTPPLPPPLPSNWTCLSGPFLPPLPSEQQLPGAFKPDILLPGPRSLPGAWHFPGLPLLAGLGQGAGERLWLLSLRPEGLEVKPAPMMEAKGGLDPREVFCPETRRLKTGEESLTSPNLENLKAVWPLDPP
To be noted: protein: recombinant; tags: N-terminal GST; dsDNA, one strand shown. In a few lines: as §1

Another experiment has as its target T8, ETS2 (Homo sapiens, UniProt P15036 1-469).
T8 sequence: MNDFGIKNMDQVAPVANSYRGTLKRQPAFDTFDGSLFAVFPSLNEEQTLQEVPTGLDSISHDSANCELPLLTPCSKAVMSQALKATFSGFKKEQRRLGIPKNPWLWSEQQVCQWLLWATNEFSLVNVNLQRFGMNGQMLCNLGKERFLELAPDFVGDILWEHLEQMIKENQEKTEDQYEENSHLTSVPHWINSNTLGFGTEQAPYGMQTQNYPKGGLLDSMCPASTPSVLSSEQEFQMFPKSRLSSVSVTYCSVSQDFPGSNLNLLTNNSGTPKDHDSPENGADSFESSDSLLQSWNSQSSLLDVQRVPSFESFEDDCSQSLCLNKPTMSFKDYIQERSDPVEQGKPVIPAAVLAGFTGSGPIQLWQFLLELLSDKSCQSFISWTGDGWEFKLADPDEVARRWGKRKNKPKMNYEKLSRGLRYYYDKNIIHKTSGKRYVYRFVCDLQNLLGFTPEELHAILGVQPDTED
The following applies: protein: recombinant; tags: N-terminal GST; dsDNA, one strand shown. In a few lines:
as §1

Another experiment concerns the target T9, SPDEF (Homo sapiens, UniProt O95238 1-335).
T9 sequence: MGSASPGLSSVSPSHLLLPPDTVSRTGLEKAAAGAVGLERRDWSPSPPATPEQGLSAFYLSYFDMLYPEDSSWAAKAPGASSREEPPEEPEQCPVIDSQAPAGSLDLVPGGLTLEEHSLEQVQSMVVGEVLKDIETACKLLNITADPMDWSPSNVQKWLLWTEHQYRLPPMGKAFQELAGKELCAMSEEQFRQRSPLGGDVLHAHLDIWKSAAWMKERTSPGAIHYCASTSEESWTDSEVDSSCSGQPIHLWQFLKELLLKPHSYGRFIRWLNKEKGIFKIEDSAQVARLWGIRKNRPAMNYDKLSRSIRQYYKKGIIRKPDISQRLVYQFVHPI
To be noted: protein: recombinant; tags: N-terminal GST; dsDNA, one strand shown. In a few lines: as §1

The next experiment concerns the target T10, ETV7 (Homo sapiens, UniProt Q9Y603 1-341).
T10 sequence: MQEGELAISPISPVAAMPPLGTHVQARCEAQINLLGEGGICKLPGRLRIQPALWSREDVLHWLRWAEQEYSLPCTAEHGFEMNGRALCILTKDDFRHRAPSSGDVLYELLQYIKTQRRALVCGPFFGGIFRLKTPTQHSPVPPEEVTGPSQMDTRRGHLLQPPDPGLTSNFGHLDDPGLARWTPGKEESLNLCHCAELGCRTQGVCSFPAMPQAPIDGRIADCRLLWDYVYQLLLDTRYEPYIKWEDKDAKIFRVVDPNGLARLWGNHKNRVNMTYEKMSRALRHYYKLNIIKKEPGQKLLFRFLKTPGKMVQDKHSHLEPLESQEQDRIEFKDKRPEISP
To be noted: protein: recombinant; tags: N-terminal GST; dsDNA, one strand shown. In short, it runs like this: as §1

In a further experiment the target is T11, ELF5 (Homo sapiens, UniProt Q9UKW6-2 1-255).
T11 sequence: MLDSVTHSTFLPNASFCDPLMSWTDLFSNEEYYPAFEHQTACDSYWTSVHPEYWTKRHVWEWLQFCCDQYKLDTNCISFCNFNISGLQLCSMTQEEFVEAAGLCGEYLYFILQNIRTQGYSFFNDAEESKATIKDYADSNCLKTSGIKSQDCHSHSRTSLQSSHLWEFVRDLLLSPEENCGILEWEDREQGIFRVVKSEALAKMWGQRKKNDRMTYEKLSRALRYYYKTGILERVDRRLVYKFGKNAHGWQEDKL
To be noted: protein: recombinant; tags: N-terminal GST; dsDNA, one strand shown. In short, it runs like this: as §1

The next experiment concerns the target T12, ETV3 (Homo sapiens, UniProt P41162-2 1-143).
T12 sequence: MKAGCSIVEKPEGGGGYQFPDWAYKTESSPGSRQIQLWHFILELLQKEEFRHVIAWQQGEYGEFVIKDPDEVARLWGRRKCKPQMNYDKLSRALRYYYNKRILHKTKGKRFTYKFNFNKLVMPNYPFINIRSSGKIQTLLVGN
To be noted: protein: recombinant; tags: N-terminal GST; dsDNA, one strand shown. In short, it runs like this:
as §1

The next experiment addresses ETV6 (Homo sapiens, UniProt P41212 1-452). The following applies: protein: recombinant; tags: N-terminal GST; dsDNA, one strand shown. In short, it runs like this:
as §1

ELF4, sequence (Q99607 whole entry): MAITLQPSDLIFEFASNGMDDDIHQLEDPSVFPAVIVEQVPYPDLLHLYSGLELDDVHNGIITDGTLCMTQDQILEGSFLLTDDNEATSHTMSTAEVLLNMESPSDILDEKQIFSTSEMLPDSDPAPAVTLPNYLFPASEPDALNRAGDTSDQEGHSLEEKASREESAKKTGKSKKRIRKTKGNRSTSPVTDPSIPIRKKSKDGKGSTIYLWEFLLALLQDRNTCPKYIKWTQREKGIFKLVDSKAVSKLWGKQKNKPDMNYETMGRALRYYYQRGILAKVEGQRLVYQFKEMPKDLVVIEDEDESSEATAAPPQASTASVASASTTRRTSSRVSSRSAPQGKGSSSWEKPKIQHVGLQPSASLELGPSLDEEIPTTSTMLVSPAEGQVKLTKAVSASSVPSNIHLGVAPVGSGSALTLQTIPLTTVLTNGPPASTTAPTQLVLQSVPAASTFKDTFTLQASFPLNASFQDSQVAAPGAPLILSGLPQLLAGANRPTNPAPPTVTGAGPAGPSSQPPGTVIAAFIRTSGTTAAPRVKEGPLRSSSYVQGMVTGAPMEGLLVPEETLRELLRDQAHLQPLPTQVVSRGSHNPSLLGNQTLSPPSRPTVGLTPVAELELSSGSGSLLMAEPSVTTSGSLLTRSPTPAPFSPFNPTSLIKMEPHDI
ETV6, sequence (P41212 whole entry): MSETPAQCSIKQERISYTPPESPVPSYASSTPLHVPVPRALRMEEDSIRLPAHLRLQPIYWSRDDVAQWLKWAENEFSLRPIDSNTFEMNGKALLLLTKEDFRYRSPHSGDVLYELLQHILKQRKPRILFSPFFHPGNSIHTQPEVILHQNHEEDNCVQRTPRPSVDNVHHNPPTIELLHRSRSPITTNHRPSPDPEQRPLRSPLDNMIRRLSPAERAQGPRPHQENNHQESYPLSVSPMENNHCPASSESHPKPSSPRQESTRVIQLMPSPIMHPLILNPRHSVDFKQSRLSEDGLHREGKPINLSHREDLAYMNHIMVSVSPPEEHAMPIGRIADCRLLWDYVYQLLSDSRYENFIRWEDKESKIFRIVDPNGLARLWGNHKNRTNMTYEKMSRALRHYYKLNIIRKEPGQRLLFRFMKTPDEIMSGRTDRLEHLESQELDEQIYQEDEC
CRX, sequence (O43186 whole entry): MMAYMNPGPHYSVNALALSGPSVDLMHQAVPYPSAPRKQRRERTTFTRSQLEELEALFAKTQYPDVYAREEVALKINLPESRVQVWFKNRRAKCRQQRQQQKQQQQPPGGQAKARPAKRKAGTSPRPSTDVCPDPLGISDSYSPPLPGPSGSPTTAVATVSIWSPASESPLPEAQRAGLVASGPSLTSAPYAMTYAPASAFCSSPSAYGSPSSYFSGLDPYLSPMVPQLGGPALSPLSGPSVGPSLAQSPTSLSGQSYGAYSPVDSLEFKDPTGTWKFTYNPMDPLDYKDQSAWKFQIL
ETV1, sequence (P50549 whole entry): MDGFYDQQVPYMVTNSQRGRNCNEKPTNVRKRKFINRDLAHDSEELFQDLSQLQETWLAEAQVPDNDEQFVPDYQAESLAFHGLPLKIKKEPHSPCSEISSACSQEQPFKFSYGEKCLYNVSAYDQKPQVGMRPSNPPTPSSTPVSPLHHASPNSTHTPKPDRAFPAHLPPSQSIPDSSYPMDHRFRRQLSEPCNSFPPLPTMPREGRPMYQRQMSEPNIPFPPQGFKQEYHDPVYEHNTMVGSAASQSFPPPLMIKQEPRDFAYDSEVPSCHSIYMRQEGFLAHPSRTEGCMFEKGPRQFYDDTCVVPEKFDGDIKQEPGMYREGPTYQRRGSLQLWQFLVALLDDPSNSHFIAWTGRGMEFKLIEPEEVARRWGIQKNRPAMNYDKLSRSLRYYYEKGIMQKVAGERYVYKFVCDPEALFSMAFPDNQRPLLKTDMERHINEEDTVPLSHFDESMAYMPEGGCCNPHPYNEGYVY

On to ATCTCC, for which the binding signal in the experiment with FEV is 1.5 fold enrichment (6-mer frequency, TF over GST control); with ETV5 it was 1.48 fold enrichment (6-mer frequency, TF over GST control); in the experiment with HSF1, 1.67 fold enrichment (6-mer frequency, TF over GST control); in the experiment with SPIC, 1.49 fold enrichment (6-mer frequency, TF over GST control); with ELF4, 1.57 fold enrichment (6-mer frequency, TF over GST control); in the experiment with ELK4, 1.47 fold enrichment (6-mer frequency, TF over GST control). Also, the binding signal in the experiment with ETV2 is 1.48 fold enrichment (6-mer frequency, TF over GST control); with ELF3 it was 1.3 fold enrichment (6-mer frequency, TF over GST control); with CRX it was 2.01 fold enrichment (6-mer frequency, TF over GST control); with ETV1, 1.57 fold enrichment (6-mer frequency, TF over GST control); in the experiment with ERF, 1.47 fold enrichment (6-mer frequency, TF over GST control); with ETV3L, 1.46 fold enrichment (6-mer frequency, TF over GST control). Also, the binding signal with ETS2 was 1.5 fold enrichment (6-mer frequency, TF over GST control); in the experiment with SPDEF, 1.68 fold enrichment (6-mer frequency, TF over GST control); with ETV7, 1.31 fold enrichment (6-mer frequency, TF over GST control); with ELF5, 1.53 fold enrichment (6-mer frequency, TF over GST control); with ETV3, 1.44 fold enrichment (6-mer frequency, TF over GST control); with ETV6, 1.51 fold enrichment (6-mer frequency, TF over GST control).

The record behind these values is article PMC7862700, “An all-to-all approach to the identification of sequence-specific readers for epigenetic DNA modifications on cytosine”.
